Screening data from PubChem.
Most compounds without a hit are left out; they make up all but 6.5% or so of the library.
HCMV inh: qHTS Assay for inhibitors of the human cytomegalovirus (HCMV). HFF cells, HCMV-luciferase reporter, 72 h; hits give low values. activity change, negative = inhibition, % at 57.5 µM. 410,000 tested, 4.5% active. AID 1259415, 2018; in the data active means activity change below about -60%; inconclusive means no clear call, values can overlap the other calls; inactive means above about -39%
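Steps: HFFs plated, 16 h 37C; compounds added; HCMV-luciferase added to MOI 1 PFU/cell; 72 h 37C; OneGlo reagent, 5 min room temperature; luminescence read, normalized to controls.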
VACV mCherry inh: qHTS for Stage-Specific Inhibitors of Vaccinia Orthopoxvirus: mCherry Reporter Primary qHTS. Vaccinia virus mCherry reporter infection, fluorescence. Potency, µM (series often up to 36.5 µM), for inactives: at the top dose activity change, negative = inhibition, actives largely listed as inhibitors. 310,000 tested, 0.63% active. AID 720579, 2013; calls by dose curve; tested in A549 cells; further: potency means the concentration at half of the fitted maximal effect; nearly all actives have a fitted effect of over 35% in size
FMDV inh: High Throughput Screening for Foot and Mouth Disease Virus Antivirals. FMDV antiviral cell-based qHTS. Potency, µM (titrated, usually from 57.9 µM), for inactives: top-dose activity change, negative = inhibition, actives largely listed as inhibitors. 410,000 tested, 1.2% active. AID 1159524, 2015; calls by dose curve; tested in HEK293T cells; further: read-out not given here; potency means the concentration at half of the fitted maximal effect; nearly all actives have a fitted effect of over 45% in size
LASV entry inh: qHTS for Inhibitors of binding or entry into cells for Lassa Virus; Potency, µM (doses to about 37.9 µM), for the others: at the top dose activity change, negative = inhibition, usual class: inhibitors; Lassa virus pseudotype entry inhibition, cell reporter; 300,000 tested, 1.2% active; calls by dose curve; tested in HEK293 cells; further: potency means the concentration at half of the fitted maximal effect; nearly all actives have a fitted effect of over 50% in size
MARV entry inh: qHTS for inhibitors of binding or entry into cells for Marburg Virus | Potency, µM (series often up to 37.8 µM), without a hit: at the top dose activity change, negative = inhibition, most hits filed as inhibitors | Marburg virus pseudotyped entry inhibition, cell reporter | 300,000 tested, 1.8% active; calls by dose curve; tested in HEK293 cells; further: potency means the concentration at half of the fitted maximal effect
Vaccinia Venus: qHTS for Stage-Specific Inhibitors of Vaccinia Orthopoxvirus: Venus Reporter Primary qHTS. Potency, µM (top dose mostly 36.5 µM), inactives show top-dose activity change, negative = inhibition, usual class: inhibitors. Vaccinia virus Venus reporter expression, fluorescence. AID 720580, 2013. 330,000 tested, 0.46% active; calls by dose curve; tested in A549 cells; further: potency means the concentration at half of the fitted maximal effect; nearly all actives have a fitted effect of over 30% in size
Active calls of the source: *; i = inactive; u = inconclusive; x = no result shown; [ ] = another dose, or the depositor's remark. On the % scale 0 is the no-effect control and ±100 the full control effect.

SMILES | HCMV inh | VACV mCherry inh | FMDV inh | LASV entry inh | MARV entry inh | Vaccinia Venus
CCCNC(=O)c1ccc(-c2nc3ccccc3s2)s1 | -30 | -12%[1.46 µM] | -69% | u | 3.5µM* | -23%
COC(=O)C1CCN(Cc2ccc3c(c2)CN(C(=O)C2CCCN(c4ccccn4)C2)CCO3)CC1 (stereo not given) | x | i | -15% | x | x | -4%
CC(C)(C)C1CCC2(CC1)C(C#N)=C(SCC(=O)NC1CCCCC1)NC(=O)C2C#N (stereo not given) | -63* | u | x | -8% | -28% | -27%
COc1ccc(-c2oc3ccc(-c4cc(OC)c(OC)c(OC)c4)cc3c2C(=O)c2ccc(OC)nc2)cc1 | -99* | -10% | -16% | x | x | -12%
COC(=O)c1cc(CNC(=O)c2ccc3ccccc3n2)cc(NC(=O)c2cccc(OC)c2)c1 | x | -8% | -1% | x | x | 7%
O=C(Nc1cccnc1)c1ccc(S(=O)(=O)c2ccc(Cl)cc2)cc1 | -86* | -14% | 28µM* | u | u | -20%
O=C1CN(C(=O)Cc2ccccc2)C(c2ccc(F)cc2)c2cc(Br)ccc2N1 (stereo not given) | 15 | -18% | -19% | u | 10µM* | -17%
CCOc1ccc(/C=N/Nc2ccccn2)cc1OC | 59 | -25% | 19% | -12% | 24%[46.1 µM] | -15%
Cc1ccc(C#N)c(SCc2cc3c(cc2Cl)OCO3)n1 | 4 | x | 16% | -23% | -5% | x
COc1ccc(COCC(O)CN2CCC(CN3C(=O)c4cccc5cccc(c45)C3=O)CC2)cc1OC (stereo not given) | 0 | -28% | u | u | 9.2µM* | u
Cc1nc(N2CCN(S(=O)(=O)c3ccccc3C#N)CC2)c2c(-c3ccccc3)csc2n1 | -74* | x | u | x | x | x
O=C(NCCc1nc2ccccc2n1Cc1ccc(F)cc1)c1ccco1 | -12 | -6% | -9% | -7%[46.1 µM] | -18%[46.1 µM] | -12%
N#C/C(=C/c1cn(-c2ccccc2)nc1-c1cccc(OCc2ccccc2)c1)C(=O)NCCCn1ccnc1 | 16 | -26% | 0% | u | 11µM* | u
CCSc1nc(N)c(C#N)c(-c2ccccc2Cl)c1C#N | -63* | x | -25% | -13% | -1% | x
Cc1ccc(NC(=O)c2ccc(NC(=O)N3CCSc4ncccc43)cc2)cc1Cl | u | -3% | u | u | x | -26%
CCCC1O[C@@H]2C[C@H]3[C@@H]4CCC5=CC(=O)C=C[C@]5(C)[C@H]4[C@@H](O)C[C@]3(C)[C@]2(C(=O)CO)O1 (stereo not given in full) | 38 | -23% | -8% | u | 9.2µM* | -18%
COC(=O)[C@H]1[C@H](CCc2ccccc2)NC(=O)N(Cc2ccccc2)[C@H]1C | x | x | x | u | -15%[14.2 µM] | x
Cc1nc2ccccc2c2oc(C(=O)NCc3ccccn3)cc12 | u | x | u | -10% | -19% | x
CC(/C=N/Nc1nc(C)cc(=O)[nH]1)=C\c1ccccc1 | -13 | x | 5% | x | x | x
Cc1ccc(C(C)C)c(OCC(O)CN2CCc3ccccc3C2)c1 (stereo not given) | -17 | 10µM* | u | u | u | u
Cc1cc2ccccc2c[n+]1C1CCCCC1 | x | -25% | x | x | x | -39%
COc1ccc(OC)c(S(=O)(=O)N2CCCc3ccccc32)c1 | -102* | x | 8% | 23% | u | -7%
c1ccc(-c2ccc(N3CCCC4(CCNCC4)C3)cc2)cc1 | x | x | -21% | x | x | x
CC1CCN(c2ccc(-c3cccs3)nn2)CC1 | -66* | i | 7.9µM* | x | x | -20%
O=C(CSc1nc(-c2ccccc2)cc(C(F)(F)F)n1)NCc1ccco1 | 14 | -14% | x | 2% | -19% | -17%
SMILES | HCMV inh | VACV mCherry inh | FMDV inh | LASV entry inh | MARV entry inh | Vaccinia Venus
CN(Cc1ccccc1)c1nc2c(S(=O)(=O)c3ccccc3)nnn2c2ccsc12 | 5 | u | -2% | 30%[46.1 µM] | x | -30%
COC(=O)c1ccc(Cl)cc1NC(=O)N1CC=C(c2c[nH]c3ccccc23)CC1 | 0 | -19% | 5% | 30%[46.1 µM] | x | -7%
CN(C)c1ccc(-c2nc3ccccn3c2/N=C/c2ccc(Br)cc2)cc1 | u | -20% | 13µM* | 7.1µM* | u | -10%
COc1ccc(N2CCN(C(=O)C3CCCN(S(=O)(=O)c4ccc5c(c4)CCCN5C(C)=O)C3)CC2)cc1 (stereo not given) | -71* | u | u | u | x | u
O=S(=O)(c1cccnc1)N1CCN(c2nc(-c3cccs3)nc3ccccc23)CC1 | x | -26% | x | x | x | -18%
COCCCn1cc(C(=O)c2cc(Br)ccc2O)cc(C#N)c1=O | -25 | u | -10% | u | 1.6µM* | 6%
C/C(=N\NC(=S)Nc1c(C)cccc1C)c1cc2ccccc2o1 | -33 | 7.1µM* | -26% | u | u | u
O=C(Nc1ccc(C(F)(F)F)cc1)C1(c2cccs2)CCOCC1 | -12 | -4% | 0% | -22%[46.1 µM] | x | -5%
CC1CCCC(NC(=O)NC(=O)CCl)C1C (stereo not given) | -29 | x | 20µM* | 0% | -8% | x
C[C@H]1CN([C@@H](C)CO)S(=O)(=O)c2ccc(C#CC3CC3)cc2O[C@H]1CN(C)C(=O)c1cccnc1 | -34 | -12% | 19% | x | x | -9%
OCCCNc1ncnc2scc(-c3ccc(Cl)cc3)c12 | -80* | u | u | -16% | u | -30%
Cc1ccc(NC(=O)c2cc(C)n(-c3ccccc3)c2C)cc1 | -93* | -7% | u | 2.8µM* | 2.2µM* | -14%
CCc1cc(=S)n2c([nH]c3ccccc32)c1C#N | x | -24% | u | u | u | -25%
Cc1nn(Cc2ccccc2)c(Cl)c1C(=O)OC(C)C(=O)Nc1ccc(F)cc1Cl (stereo not given) | -65* | i | 0% | 3.2µM* | 13µM* | -7%
COc1cccc(C2CC3C(=O)C=CC2N3Cc2ccccc2)c1 (stereo not given) | -97* | -13% | u | -16% | u | -1%
C[C@@H]1CN([C@@H](C)CO)C(=O)CCCn2cc(nn2)CO[C@H]1CN(C)C(=O)NC1CCCCC1 | -13 | x | x | x | x | x
Cc1ccc(NC(=O)[C@H](NC(=O)[C@@H]2Cc3ccccc3CN2)c2ccccc2)c(C)c1 | -34 | x | 0% | x | x | x
O=Nc1ccc(Br)cn1 | -6 | x | x | x | x | x
CC(C)(C)c1ccc(C(=O)NNC(=O)c2cccc(Br)c2)cc1 | -73* | x | 18% | u | u | x
Cc1ccc(NC(=O)c2cc(S(=O)(=O)NC3CCCCCC3)ccc2F)cc1F | u | -25% | -2% | -19%[46.1 µM] | x | -25%
O=[N+]([O-])c1ccc2c(c1)Cc1cc(F)ccc1-2 | -94* | -3% | -5% | 2%[46.1 µM] | 2%[46.1 µM] | 2%
